A selection: hits, their analogues and other compounds. The true share with any hit is near 0.81%.
NR2F2 inh: blocks human COUP-TFII nuclear receptor. P24468. HEK293T NGFI-A luciferase reporter, luminescence. inhibition, % at 8.6 µM. hit rate 0.7% among 370,000. AID 686940;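 active = inhibition above a per-plate cutoff, mean inhibition of test wells between control levels plus 3 SD, cut at about 38% in these data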;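 also: cells cotransfected with COUP-TFII expression vector driving the NGFI-A reporter; 0% = median of COUP-TF2 test wells and 100% = reporter-only cells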
SRC1 inh: inhibits human SRC1 coactivator; Q15788; HEK293 GAL4-SRC1 luciferase reporter, luminescence; inhibition, % at 3.6 µM; hit rate 0.12% among 360,000; AID 588354;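 active = inhibition above the campaign mean plus 3 SD, with each screening campaign given its own cutoff, cut at about 60% in these data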;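 also: 0% = DMSO treated cells and 100% = gossypol at 36 µM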
LRH-1 inv ag: suppresses constitutive activity of human LRH-1; O00482; hit rate 0.13% among 360,000; inhibition, % at 3.6 µM; HEK293T StAR-luciferase reporter, LRH-1 transfected, 24 h;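 active = inhibition above the mean inhibition of all tested compounds plus 3 SD, cut at about 73% in these data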;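 also: 0% = DMSO wells and 100% = reporter-only cells lacking LRH-1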
NCOA3 inh: inhibits human SRC3 coactivator | inhibition, % at 3.6 µM | hit rate 0.17% among 360,000 | Q9Y6Q9 | HEK293 GAL4-SRC3 luciferase reporter, luminescence;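 active = inhibition above a per-campaign cutoff, the mean of all compounds plus 3 SD, cut at about 60% in these data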;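 also: 0% = DMSO-treated cells and 100% = gossypol-treated cells at 36 µM; higher means less SRC3-driven luciferase light from the GAL4 reporter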
Target sequence (Q9Y6Q9 whole entry, looked up, the tested form may be a part): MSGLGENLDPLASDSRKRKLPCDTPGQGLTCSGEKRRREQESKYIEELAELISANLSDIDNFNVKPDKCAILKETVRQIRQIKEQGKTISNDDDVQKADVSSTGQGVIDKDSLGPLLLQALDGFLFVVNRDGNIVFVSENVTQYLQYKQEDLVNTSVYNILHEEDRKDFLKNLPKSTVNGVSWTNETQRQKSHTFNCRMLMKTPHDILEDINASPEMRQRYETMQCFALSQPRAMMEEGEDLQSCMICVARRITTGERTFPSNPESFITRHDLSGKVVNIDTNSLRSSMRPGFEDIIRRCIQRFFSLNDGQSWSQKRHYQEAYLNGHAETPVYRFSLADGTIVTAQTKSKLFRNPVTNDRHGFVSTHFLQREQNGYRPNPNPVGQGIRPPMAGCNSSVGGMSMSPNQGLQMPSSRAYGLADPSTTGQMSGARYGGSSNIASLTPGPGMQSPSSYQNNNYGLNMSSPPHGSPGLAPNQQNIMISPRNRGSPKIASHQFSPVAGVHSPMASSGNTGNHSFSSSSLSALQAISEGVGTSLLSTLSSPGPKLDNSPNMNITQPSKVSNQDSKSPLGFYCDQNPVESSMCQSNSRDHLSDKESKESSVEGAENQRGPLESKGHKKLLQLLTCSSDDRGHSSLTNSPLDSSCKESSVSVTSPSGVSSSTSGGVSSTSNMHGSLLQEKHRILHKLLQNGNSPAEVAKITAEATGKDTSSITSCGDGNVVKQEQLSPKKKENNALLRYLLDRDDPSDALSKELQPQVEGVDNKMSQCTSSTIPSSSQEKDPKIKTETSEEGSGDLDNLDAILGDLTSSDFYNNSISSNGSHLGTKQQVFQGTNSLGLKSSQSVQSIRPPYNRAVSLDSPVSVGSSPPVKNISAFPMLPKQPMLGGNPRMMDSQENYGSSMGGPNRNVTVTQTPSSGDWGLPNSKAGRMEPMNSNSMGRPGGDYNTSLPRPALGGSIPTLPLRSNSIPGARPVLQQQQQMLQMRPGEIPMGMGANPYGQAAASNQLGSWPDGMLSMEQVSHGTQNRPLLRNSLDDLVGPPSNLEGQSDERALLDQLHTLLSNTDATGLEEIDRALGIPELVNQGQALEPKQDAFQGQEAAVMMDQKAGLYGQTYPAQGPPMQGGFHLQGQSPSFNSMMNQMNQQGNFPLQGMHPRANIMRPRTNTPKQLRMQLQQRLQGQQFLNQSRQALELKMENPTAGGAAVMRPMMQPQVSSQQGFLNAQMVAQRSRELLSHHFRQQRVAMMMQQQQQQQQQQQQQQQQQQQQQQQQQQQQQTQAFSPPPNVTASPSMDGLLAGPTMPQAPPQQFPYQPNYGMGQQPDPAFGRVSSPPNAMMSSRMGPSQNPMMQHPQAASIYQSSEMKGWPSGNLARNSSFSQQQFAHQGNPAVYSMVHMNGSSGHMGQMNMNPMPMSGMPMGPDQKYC
NCOA2 inhibitor: inhibits human steroid receptor coactivator 2. hit rate 0.17% among 370,000. HEK293 GAL4-SRC2 luciferase reporter, luminescence. inhibition, % at 9 µM. AID 651957;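 active = inhibition above the mean inhibition of all tested compounds plus 3 SD, set per campaign, cut at about 52% in these data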;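 also: 0% = DMSO treated cells and 100% = cells given Gossypol at 36 µM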
VP16 Luc counter: counter-screen for COUP-TFII antagonists: inhibitors of VP16; shares compounds with NR2F2 inh; HEK293 Gal4-VP16 luciferase reporter, luminescence; inhibition, % at 8.5 µM; hit rate 25% among 2,500; AID 687007; in the data active = inhibition above about 13%
COUP-TFII conf: confirmation of human COUP-TFII (NR2F2) inhibitors | HEK293 NGFI-A luciferase reporter, luminescence | inhibition, % at 8.5 µM | shares compounds with NR2F2 inh | hit rate 45% among 2,500;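 active = mean inhibition over three repeats above a set limit taken from the earlier primary screen, cut at about 38% in these data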;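 also: 100% = cells given the luciferase reporter alone without the COUP-TF2 vector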
Numbers without * were called inactive; . = no result shown.

SMILES	NR2F2 inh	SRC1 inh	LRH-1 inv ag	NCOA3 inh	NCOA2 inhibitor	VP16 Luc counter	COUP-TFII conf
O=C(c1ccc(Cl)c(S(=O)(=O)N2CCCCCC2)c1)N1CCN(c2ccccn2)CC1	42*	0	24	20	16	-1	25
CCc1ccc(CN2CCN(C(=O)c3cccc(OC)c3OC)CC2)cc1	54*	22	23	10	13	-6	40*
CC(=O)c1cn(CCOc2ccccc2C)c2ccccc12	61*	19	25	28	19	0	54*
Cc1ccc(C(=O)N2CCc3ccccc32)cc1C	-7	-93	-30	-64	-56	.	.
CC1CCCN(c2ncnc3c2cnn3-c2ccc(Cl)cc2)C1 (stereo not drawn)	100*	87*	92*	88*	83*	90*	105*
COc1cccc(N2CCN(c3ncnc4c3cnn4-c3ccc(C)cc3C)CC2)c1	97*	44	64	79*	69*	27*	91*
O=C(COc1ccc(Br)cc1Cl)NC1CCCCC1	-7	-102	-37	-61	-22	.	.
COc1ccc(NC(=O)c2cc([N+](=O)[O-])ccc2O)cc1	69*	51	20	53	76*	39*	61*
COCCNc1nc(Oc2ccc(C(N)=O)cc2)c2sccc2n1	14	9	2	5	4	.	.
Cc1ccc2nc(NC(=O)CSCC(=O)OCC(=O)c3ccccc3)sc2c1	77*	30	53	55	73*	79*	59*
CSCCC(NC(=O)c1ccccc1Br)C(=O)N1CCCCCCC1 (stereo not drawn)	18	-4	12	-8	-15	.	.
O=C(c1cccc([N+](=O)[O-])c1)N1CCCC(C(=O)N2CCN(c3ccccc3)CC2)C1 (stereo not drawn)	-15	-23	-2	7	3	.	.
COC(=O)c1c(NC(=O)CN2CCN(c3ncccn3)CC2)sc(C(N)=O)c1C	7	-6	33	21	-25	.	.
CC(=O)c1cccc(N=c2scc(-c3ccc(S(=O)(=O)N4CCOCC4)cc3)n2CCO)c1	60*	26	46	54	-5	4	65*
CN(CC(=O)Nc1ccc(F)cc1)C(=O)COC(=O)/C=C/c1ccccc1[N+](=O)[O-]	-8	1	9	14	-1	.	.
Cc1cc(Nc2ccccc2)nc(NCc2ccccc2)n1	38*	10	19	0	28	-5	21
CC(OC(=O)C1=COCCO1)C(=O)Nc1ncc(Cl)cc1Cl (stereo not drawn)	0	5	3	-11	-15	.	.
O=C(CSc1nc2ccccc2c(=O)n1-c1ccc(F)cc1)Nc1cc(S(=O)(=O)N2CCOCC2)ccc1Cl	-3	1	0	2	-13	.	.
CC1CCCN(c2nc(NCc3ccco3)nc(N)c2[N+](=O)[O-])C1 (stereo not drawn)	41*	18	12	17	1	1	4
COC(=O)[C@@]12CCCCC=C1N(CCc1ccc(Cl)cc1)C(=O)[C@H]2CC(=O)NCCc1ccccc1OC	17	.	.	.	-8	.	.
COc1ccccc1-c1csc(C(O)(c2ccccc2)C(F)(F)F)n1 (stereo not drawn)	-3	1	-20	-3	-13	.	.
Cc1ccc(-c2noc(CCCC(=O)NC3CCCC3)n2)cc1	48*	5	19	29	53*	16*	15
O=C(Nc1ccncc1)c1ccc(Cl)c(S(=O)(=O)N2CCc3ccccc32)c1	73*	27	40	28	18	2	60*
COc1cccc(OC)c1NC(=O)OCCN1CCCC12CCC(c1ccccc1)CC2 (stereo not drawn)	-17	.	.	.	.	.	.
O=C(CSc1nnc2ccccn12)NNC(=O)c1ccccc1F	-3	2	0	15	-22	.	.
SMILES	NR2F2 inh	SRC1 inh	LRH-1 inv ag	NCOA3 inh	NCOA2 inhibitor	VP16 Luc counter	COUP-TFII conf
C=C(C(=O)c1ccccc1)C(c1ccccc1)C(C)C(=O)c1ccccc1 (stereo not drawn)	-21	14	5	28	38	.	.
Cc1cc(N2CCN(c3nc4ccccc4s3)CC2)n2ncnc2n1	68*	16	44	19	-14	-7	71*
CCS(=O)(=O)N1CCN(C(=O)c2cccc3ccccc23)CC1	-13	-3	15	-4	-16	.	.
CCCC[C@H]1C2CC(OC(=O)Nc3cccc(Br)c3)C(C2)[C@H]2CCCCN21 (stereo partly drawn)	-9	.	.	.	19	.	.
CN1CCN(S(=O)(=O)c2cccc(C(=O)N3CCN(c4ccccc4F)CC3)c2)CC1	-11	-3	2	6	9	.	.
COc1cc(NS(=O)(=O)c2ccc(C)cc2C)cc(OC)c1OC	45*	12	33	29	-10	10	40*
O=C(/C=C/c1ccc([N+](=O)[O-])cc1)c1ccccc(=O)c1O	43*	1	0	37	-33	10	59*
CC(C)(C)C(=O)OCc1nc(-c2ccc(C(F)(F)F)cc2)cs1	4	8	-9	9	-18	.	.
OC1(Cc2ccccc2)CCN(c2ncnc3sccc23)CC1	71*	.	.	.	.	-1	62*
COc1ccc2cc3cc(C(=O)Nc4cc(OC)c(OC)c(OC)c4)oc3nc2c1	50*	63*	46	45	24	-6	19
Cc1ccc(NC(=O)c2cc(S(=O)(=O)NCCC3=CCCCC3)ccc2F)cc1	61*	21	38	22	31	3	33
COc1ccccc1N1CCN(C(=O)c2cc3c(C)nc4ccccc4c3o2)CC1	42*	-8	6	11	17	-4	12
O=C(CCC(=O)N1CCCC1)Nc1ccc(Cl)c(Cl)c1	-7	-47	13	6	2	.	.
COc1ccccc1N(C)S(=O)(=O)c1ccc(C(=O)Nc2cccc(S(=O)(=O)N3CCOCC3)c2)cc1	50*	6	13	25	24	4	26
CCOc1ccc(S(=O)(=O)Nc2cnc3ccccc3c2)cc1	43*	13	14	22	17	-3	30
Cc1cc(C)c(C)c(S(=O)(=O)NCc2ccncc2)c1C	38*	4	26	10	-3	6	30
CCOC(=O)c1c(CN2CCN(C)CC2)n(-c2ccccc2)c2cc(Br)c(O)cc12	9	-11	-23	22	3	.	.
Cc1c(C(=O)Nc2ccc3c(c2)OCCO3)sc2nc(-c3ccccc3)cn12	32	10	-28	25	-7	.	.
COc1ccc(/C=C/C(=O)Nc2ccccc2C(=O)O)cc1OC	60*	38	37	49	34	-17	35
O=C(/C=C/c1cn(-c2ccccc2)nc1-c1cccnc1)N1CCCC1	19	-7	27	31	6	.	.
N#CC(C#N)c1ccnc2ccccc12	40*	57	30	50	50	6	17
